Growth data for 40 molecules are collected here from PubChem BioAssay (NCI).

SMILES strings stand for the structures. This is part of a sample that, as a whole, favours compounds with a hit. Of some 83,000 tested, about 20% had one in any assay.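 Treatment: one concentration, 48 hours, 96-well format. Scoring: percent growth, with anything below 10 considered active.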 Calls of active or inactive are those of the source.

In this experiment the test system is OVCAR-5 ovarian. The experiment is described as follows: NCI-60 one-dose screen, 48 h (100 = growth as untreated, 0 = no growth, -100 = all killed). Conditions: 10 µM unless noted. The protocol:
Growth inhibition of the OVCAR-5 human tumor cell line is measured as a screen for anti-cancer activity. Cells are grown in 96 well plates and exposed to the test compound for 48 hours. Compounds are tested at a single concentration, which is 10^-5 M for most compounds. The reported endpoint is percent growth (GI% or GIPRCNT), where numbers from 0 - 100% represent growth inhibition, and numbers from -100% - 0 represent cell death. For example, a value of 40 represents 60% growth inhibition. A value of 0 means no net growth occurred over the course of the experiment. A value of -40 indicates 40% of cells at the beginning of the experiment died by the end of the experiment. A value of -100 means all cells are dead at the end of the experiment.
NCI-60 Human Tumor Cell Lines Screen was performed using the standard one-dose NCI protocol, which is described in more detail at https://dtp.cancer.gov/discovery_development/nci-60/default.htm.
Compounds with GIPRCNT values below 10 were considered active. Activity score was based on GIPRCNT using the following formula: […]
Score is 0 for GIPRCNT values of 100 or above, 50 for GIPRCNT values of 0, and 100 for GIPRCNT values of -100.
`Nc1nn2c(-c3cc4cc(Br)ccc4oc3=O)ccnc2c1N=Nc1ccccc1`: the growth was 16.8% (inactive).
The value for `O=C(/C=C1\C(=O)N(Cc2ccccc2)c2ccccc21)c1cc2ccccc2oc1=O` was 116% (inactive); that for `O=C(CSc1nc2ccccc2c(=O)[nH]1)Nc1ccccc1C(=O)O` was 105% (inactive).
The value for `N#CCc1nnc(NC(=O)c2ccc(-n3c(=O)[nH]c4ccccc4c3=O)cc2)s1` was 96.7% (inactive); that for `NS(=O)(=O)c1cccc(Nc2nc(SCC(=O)c3ccc(F)cc3)nc3ccccc23)c1` was 45.1% (inactive).
`O=C(O)CC1S/C(=N/N=C/c2nc3ccccc3s2)NC1=O` (stereo not given): the growth is 123% (inactive).
With `COc1ccc(-c2cc(C(=O)OCc3ccc(Br)cc3)nn2-c2ccc(S(C)(=O)=O)cc2)cc1OC`, the growth was 97.8% (inactive).
Take `COc1ccc2[nH]c(O)c(N=Nc3nc(-c4ccc(C#N)cc4)cs3)c2c1`: the growth was 94.1% (inactive).
For `COc1ccc2c(c1)C(Sc1ccc(Cl)cc1)c1c(nc(N)c(C#N)c1N)O2` (stereo not given), the growth was 108% (inactive).
The value for `CN1C(=O)C(O)(CC(=O)c2cc3ccccc3oc2=O)c2ccccc21` (stereo not given) was 107% (inactive).
Take `COc1ccc(-c2nc3ccccc3n2CC(=O)N=Nc2c(O)[nH]c3ccc(Br)cc23)cc1`: the growth is 113% (inactive).
The value for `N#Cc1ccc(C(=O)NNC(=O)CSc2nc3sc4c(c3c(=O)n2-c2ccc(Cl)cc2)CCCC4)cc1` was 31.9% (inactive); that for `Cc1cccc(-c2ccccc2Oc2ccc3nnc(Cl)n3n2)c1` was 104% (inactive); that for `Cc1nn(-c2ccccc2)c2nc(C)n(CC(=O)N/N=C/c3ccccc3O)c(=O)c12` was 46.6% (inactive).
As for `O=C(N=Nc1c(O)[nH]c2ccc(Br)cc12)c1ccc2nc(-c3ccc(Cl)cc3)[nH]c2c1`, the growth was 10.6% (inactive).
In the case of `c1ccc(CSc2nnc(-c3ccc4nc(-c5ccccc5)[nH]c4c3)o2)cc1`, the growth is 75.3% (inactive).
Take `O=C(CSc1nnc(-c2ccc(-c3nc4ccccc4[nH]3)cc2)o1)Nc1ccccc1`: the growth is 86% (inactive).
The value for `CC1=C(C(=O)OC(C)C)C(c2ccc(O)cc2)NC(=O)N1` (stereo not given) was 105% (inactive); that for `Cn1cc(-c2cc(N)n3nc(-c4c[nH]c5ccccc45)cc3n2)c2cc(Br)ccc21` was -57.1% (active).
For `Nc1cc(-c2c[nH]c3ccc(F)cc23)nc2cc(-c3c[nH]c4ccccc34)nn12` the value was 1.01% (active).
The value for `CCCCCCCCc1ccc(C(=O)Nc2cccc(O)c2)cc1` was 100% (inactive); that for `O=C(CSc1nnc(-c2ccc(-c3nc4ccc(Cl)cc4[nH]3)cc2)o1)Nc1ccccc1` was 49.9% (inactive).
For the molecule `CCOC(=O)c1ccc(NC(=S)NC(=O)c2cccc(NC(=O)c3ccc(C)cc3)c2)cc1`, the growth was 77.3% (inactive).
The value for `COc1cc(C2C(C(=O)OCc3ccccc3)=C(C)Nc3nc4ccccc4n32)cc(OC)c1OC` (stereo not given) was 45.5% (inactive); that for `Clc1ccccc1Nc1nnc(-c2c[nH]c3ccccc23)o1` was 29.8% (inactive).
For `CC[C@]12C=CCN3CC[C@]4(C(=C(C(=O)OC)C1)Nc1cc(OC)c([C@@H]5[C@H]6O[C@H]6[C@@]6(CC)CC(C(=O)OC)=C7Nc8cc(OC)ccc8[C@@]78CCN5[C@@H]68)cc14)[C@@H]32` the value was 93.2% (inactive); for `Cc1ccc(Nc2nnc(-c3c[nH]c4ccccc34)o2)c(C)c1`, 16.3% (inactive).
Turning to `O=C1Nc2ccccc2/C1=C/C(=O)c1cc2ccccc2oc1=O`, the growth is 112% (inactive).
As for `N#Cc1cc(-c2ccnc(Nc3ccc(N4CCN(C5COC5)CC4)cc3)n2)ccc1N1CCCC1`, the growth was 93.5% (inactive).
For `C[C@@H]1[C@H]2C[C@@H](C[C@H]1NCc1nc3ccccc3n1C1CCCCCC1)C2(C)C` the value was 85.9% (inactive); for `Cn1cc(-c2cc(N)n3nc(-c4c[nH]c5ccccc45)cc3n2)c2ccccc21`, -79% (active); for `Cc1ccc(C(=O)C[n+]2cccc3c4ccccc4ccc32)cc1`, 31.3% (inactive).
The value for `COc1cc2cc(C(=O)N3C[C@@H](CCl)c4c3cc(OC(=O)N(C)CCSSCCN3CCOCC3)c3ccccc43)[nH]c2c(OC)c1OC` was -42.8% (active).
Take `Cc1ccc2nc(NC(=O)Nc3cccc(Cl)c3)sc2c1`: the growth was 118% (inactive).
For `NCCCCn1c(SCCc2c[nH]c3ccccc23)nnc1-c1ccc2ccccc2n1` the value was 26% (inactive); for `COc1cc(NC(=O)C(C)C)ccc1C(=O)NC(=S)Nc1ccc(S(N)(=O)=O)cc1`, 110% (inactive); for `COc1ccc2c(c1)C(=O)N(C)C2C1c2c(cc3c(c2OC)OCO3)CCN1C` (stereo not given), 67.2% (inactive).
For `CS(=O)(=O)Nc1cc(-c2ccc3ncnc(N4CCc5cc(F)c(Cl)cc54)c3c2)cnc1Cl` the value was 11.1% (inactive).
The value for `O=C(Nc1ccc(-c2ccc3c(c2)NC(=O)/C3=C\c2ccc[nH]2)cc1)Nc1cccc(Cl)c1` was -68.3% (active).
Regarding `O=C1CC(c2ccc(I)cc2)OC2C=Cc3ccccc3C12` (stereo not given), the growth is 115% (inactive).
